Source: PubChem
The entries come from a sample that favours hits as a whole.
KDM5B inh – Primary screen for KDM5B Histone Demethylases FDH-coupled qHTS; hit rate 2.6% among 220,000; AID 1347165, 2019; Potency, µM (titrated, usually from 57.7 µM), actives largely listed as inhibitors; KDM5B demethylase, FDH-coupled NADH fluorescence (FDH is formaldehyde dehydrogenase); Lysine-specific demethylase 5B (Homo sapiens), Q9UGL1; active = well fitted inhibition curve with a large enough effect; also: 0% is about no effect; nearly all actives have a fitted effect of over 70% in size
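Compound dilutions met 200 nM (final) KDM5BΔAP for 10 min at room temperature before substrate addition. The substrate mix held 12.5 µM H3K4me3 with cofactors 25 µM α-ketoglutarate and 50 µM Fe²⁺. NADH signal gain over 30 min defined activity.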
Numbers without * were called inactive. Potency is read from the fitted curve at half-maximal effect.

For O=C(c1cccnc1OC1CCN(C(=O)C2CC2)C1)N1CCCCC1 (configuration not stated) the results were KDM5B inh inactive.
`Cc1c(Cl)cccc1NC(=O)N1Cc2cccn2-c2ccccc21` gave KDM5B inh inactive.
`COc1ccc(C(=O)N[C@@H]2CCC[C@@H]2C(=O)NCCc2cccs2)cc1` gave KDM5B inh inactive.
`CC(C)C(=O)Nc1ccc2c(ccn2CCN2CCOCC2)c1` gave KDM5B inh inactive.
`Cc1ccc(-n2nc(-c3c(C)nc4scc(CC(=O)NCC(C)C)n4c3=O)cc2C)c(C)c1` gave KDM5B inh inactive.
For Cc1ncc2n1C(=O)N(C1CCN(Cc3ccc(F)cc3)CC1)C2 the results were KDM5B inh inactive.
Screening Cc1ccc(C(=O)N2CCc3c(nc4cc(-c5ccccc5)[nH]n4c3=O)C2)cn1 returned KDM5B inh 25µM*.
For O=C(O)CCC(NC(=O)C1(c2ccccc2)CCCC1)C(=O)O (configuration not stated) the results were KDM5B inh inactive.
Screening CN1CCC(NC(=O)c2cccc3ccccc23)CC1 returned KDM5B inh inactive.
COc1ccc2[nH]c3c(c2c1)CCNC31CCN(C(=O)c2cc(C)[nH]n2)CC1 was read as KDM5B inh inactive.
For O=C(C1CCOCC1)N1CC(Oc2cccc(-c3nc(-c4ccccc4)no3)c2)C1 the results were KDM5B inh inactive.
`COc1ccccc1CNC(=O)c1cc(C)nc2ccccc12` gave KDM5B inh inactive.
For CCOc1ccccc1C(=O)NC(C)C(=O)N1CCN(c2ccccn2)CC1 (configuration not stated) the results were KDM5B inh 22µM*.
CCOc1ccccc1C(=O)NCc1nnc2cc(-c3nc(CC)no3)ccn12 was read as KDM5B inh 28µM*.
`Cc1ccc(OCC(O)Cn2nc(-c3ccco3)oc2=O)cc1` (configuration not stated) gave KDM5B inh inactive.
Screening OCCC1CN(Cc2cnn(-c3ccccc3)c2)CCN1Cc1cccs1 (configuration not stated) returned KDM5B inh inactive.
COC(=O)c1c(C)[nH]c(C(=O)c2oc3ccc(OC)cc3c2C)c1C was read as KDM5B inh inactive.
`CCNc1c(NC(=O)NC2(CC(=O)OCC)CCCCC2)c(=O)oc2ccccc12` gave KDM5B inh inactive.
Screening Fc1cccc(-c2cnc(Nc3ccc(N4CCOCC4)cc3)c3c2CCO3)c1 returned KDM5B inh 32µM*.
`Cc1ccc(CNCC(=O)O)cc1` gave KDM5B inh inactive.
For O=C(c1ccccc1)N1CCC(Oc2ncccc2C(=O)N2CCCCC2)C1 (configuration not stated) the results were KDM5B inh inactive.
O=C(c1ccccc1F)N1CCCn2cc(-c3ccccc3F)nc21 was read as KDM5B inh inactive.
For O=C(c1ccccc1)N1CCC2(CC1)C(=O)Nc1ccccc12 the results were KDM5B inh inactive.
For CC(=O)N1CCC(N2CC[C@@H](CO)N(C)c3nc(C)ccc3C2)CC1 the results were KDM5B inh 32µM*.
Screening COc1cccc(CCNC(=O)c2c(C)noc2-c2ccccc2OC)c1 returned KDM5B inh inactive.
Screening O=C(NCc1cccnc1)C1CCC(c2ccc(Cl)cc2)CC1 (configuration not stated) returned KDM5B inh inactive.
Screening Cc1cc(F)ccc1NC(=O)c1cnc(-c2ccc(F)cc2)nc1-c1ccncc1 returned KDM5B inh inactive.
Screening CCONC(=O)c1ccc(OCC(C)C)cc1 returned KDM5B inh inactive.
For CCOc1ccccc1C(N)=S the results were KDM5B inh inactive.
Screening COc1ccc(-c2cc(C(=O)NC3CCN(C(C)C)CC3)c3ccccc3n2)cc1OC returned KDM5B inh inactive.
`Cc1nc(-c2cccc(Cl)c2)n(Cc2cc(=O)n3ccccc3n2)c(=O)c1CCO` gave KDM5B inh 32µM*.
For COc1ccc(C(=O)N2CCCC3(C2)C(=NC2CCCC2)NC(=O)N3c2cccnc2)cc1 (configuration not stated) the results were KDM5B inh inactive.
Cc1nc(CN2CCN(C(=O)NCC(C)(C)N(C)C)CC2)cs1 was read as KDM5B inh inactive.
Screening CN(Cc1ccc(C(=O)NCC(F)(F)F)cc1)C(=O)c1cccc(Cl)c1 returned KDM5B inh inactive.
For Cc1ccc(S(=O)(=O)N2CCN(C(=O)CCc3ncc(-c4ccccc4F)o3)CC2)c(C)c1 the results were KDM5B inh inactive.
Screening Cc1noc(C)c1[S+](=O)([O-])N1CC2(C1)NC(=O)c1ccccc1O2 returned KDM5B inh inactive.
COc1ccc(NC(C)=O)cc1NC(=O)C1CCCN1C(=O)C12CC3CC(CC(C3)C1)C2 (configuration not stated) was read as KDM5B inh inactive.
O=C1N(Cc2cccc(F)c2F)CCCC12CCN(c1nc3ccccc3o1)C2 (configuration not stated) was read as KDM5B inh inactive.
Screening CCc1ccc(CC)c(C(=O)Cn2c(Cl)nc3c2c(=O)n(C)c(=O)n3C)c1 returned KDM5B inh inactive.
Cc1ccc(CN2CCC3(CC2)CN(c2ncccn2)CC3CO)cc1C (configuration not stated) was read as KDM5B inh 25µM*.
`CNC(=O)c1cccc2c(C)nnn12` gave KDM5B inh 32µM*.
